The panel holds about 79,000 compounds, 15% with a hit somewhere; the sample as a whole holds those more often. Rule as the data show it: active = growth inhibition above about 70%; inactive = the rest.
Columns and labels:
[1] = NCI Yeast Anticancer Drug Screen. Data for the rad50 strain (AID 155);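 also: 0% = growth of vehicle-only cultures of the same strain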; settings: S. cerevisiae rad50 strain growth inhibition; at 50.0 µM; hits give high values
In short: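 Genetically altered yeast (DNA repair pathway); compound treatment; growth inhibition vs vehicle ctrl.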

[2] = NCI Yeast Anticancer Drug Screen. Data for the mec2-1 strain (AID 157); settings: S. cerevisiae mec2-1 strain, at 50.0 µM, hits give high values
In short: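 mec2-1 yeast strain, carrying an alteration in DNA damage repair or cell cycle control, was exposed to compounds; growth inhibition was measured relative to vehicle-treated controls.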

[3] = NCI Yeast Anticancer Drug Screen. Data for the sgs1 mgt1 strain (AID 161);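 also: 0% = growth of cultures given vehicle only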; settings: S. cerevisiae sgs1 mgt1 strain, at 50.0 µM, hits give high values
In short: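 This yeast growth screen uses a strain with defined DNA-repair lesions; compound-treated growth is compared with vehicle-treated growth.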

[4] = NCI Yeast Anticancer Drug Screen. Data for the cln2 rad14 strain (AID 165);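 also: 0% = growth equal to vehicle treated cultures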; settings: S. cerevisiae cln2 rad14 strain, at 50.0 µM, hits give high values
In short: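 Yeast carrying cln2 and rad14 alterations (cell cycle control and DNA damage repair) were exposed to compounds. Growth inhibition was measured against vehicle-treated controls.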

[5] = NCI Yeast Anticancer Drug Screen. Data for the bub3 strain (AID 167); settings: S. cerevisiae bub3 mutant strain, at 50.0 µM, hits give high values
In short: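 Yeast carrying a defined mutation is treated with each compound, and growth is compared with that of vehicle-exposed cells to give inhibition.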

[6] = NCI Yeast Anticancer Drug Screen. Data for the mlh1 rad18 strain (AID 175); settings: S. cerevisiae mlh1 rad18 strain growth inhibition; at 50.0 µM; hits give high values
In short: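 Growth inhibition of the yeast strain was measured after compound exposure and expressed relative to vehicle-treated controls. The strain carries defined defects in DNA damage repair.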

Measured: growth inhibition

OC1CCCCC1C1CCCCC1 (stereo unspecified)
inactive: [1] 28.9% | [2] 4.45% | [3] 15.2% | [4] 22.3% | [5] -4.4% | [6] 26.7%

COC(=O)CCC1(CCC(=O)OC)CCCCCCC(CCC(=O)OC)(CCC(=O)OC)C(=O)C1=O
inactive: [1] -11.6% | [2] -0.5% | [3] -1.25% | [4] -2.45% | [5] 5.25% | [6] 19.8%

Cc1nc(C(N)=S)sc1C(=O)/C=C/c1c(O)ccc2ccccc12
inactive: [1] 49.4% | [2] 9.55% | [3] 33.4% | [4] 23.8% | [5] 31.1% | [6] 40.3%

CN/N=C(\C(=O)Nc1ccc(C)c(C)c1)C(C(=O)OC)c1nc2ccc([N+](=O)[O-])cc2[nH]c1=O (stereo unspecified)
inactive: [1] -42.9% | [2] 2.7% | [3] -19.1% | [4] 19.3% | [5] -1.25% | [6] -18.2%

Sc1ccc2ccccc2c1
inactive: [1] 12.4% | [2] 9.15% | [3] -23.3% | [4] -38.4% | [5] -17.1% | [6] -30.4%

O=S(=O)(Oc1ccc(Cl)cc1)c1cccc(S(=O)(=O)Oc2ccc(Cl)cc2)c1
inactive: [1] 12.8% | [2] 1.6% | [3] -2.65% | [4] -5.55% | [5] 5.5% | [6] 1.8%

COc1cc2oc(-c3ccc(O)cc3)c(OC3OC(C)C(O)C(O)C3O)c(=O)c2c(O)c1OC (stereo unspecified)
inactive: [1] 0.45% | [2] -13.8% | [3] -15.6% | [4] 9.4% | [5] -7.95% | [6] -74.6%

O=C1OC2(c3ccc(O)cc3Oc3cc(O)ccc32)c2ccccc21
inactive: [1] 6.6% | [2] 0.55% | [3] 10.2% | [4] 26.7% | [5] -0.05% | [6] -1.2%

Nc1[nH]c(=S)[nH]c(=O)c1NS(=O)(=O)c1cccc([N+](=O)[O-])c1
inactive: [1] -14.1% | [2] -10% | [3] -22.1% | [4] -18.2% | [5] -11.4% | [6] 12.8%

CC1CC(C)(C)OC(C2CC=CCC2)O1 (stereo unspecified)
inactive: [1] -12.7% | [2] -19.6% | [3] -13.8% | [4] -1.95% | [5] 2.35% | [6] 2.7%

COC[C@@H](N=CN1CCc2cc(OC)c(OC)cc2C1)C(C)(C)C
inactive: [1] -31.2% | [2] -18.2% | [3] -14.6% | [4] 13% | [5] -11.3% | [6] -17%

OCCn1c2ccccc2c2ccccc21
inactive: [1] 20.2% | [2] -2.65% | [3] 18.6% | [4] -17.2% | [5] 14% | [6] -0.7%

CC(=O)c1cc2c(cc1C)C(C)(C)CCC2C (stereo unspecified)
inactive: [1] -0.75% | [2] -24.8% | [3] -7.3% | [4] -5% | [5] 7.35% | [6] 2.3%

CC1C(C)(C)P(=O)(OCCOP2(=O)C(C)(C)C(C)C2(C)C)C1(C)C (stereo unspecified)
inactive: [1] 35% | [2] -0.85% | [3] 22.2% | [4] -9.6% | [5] 3.75% | [6] 7.25%

O=C1C=C(NCCc2ccccc2)c2ccccc2C1=O
inactive: [1] 38.5% | [2] -8.6% | [3] 16.6% | [4] 9.15% | [5] 40.4% | [6] -5.1%

Cc1ccc2cccc(-c3cccc4ccccc34)c2n1
inactive: [1] 5.3% | [2] 7.9% | [3] 3.4% | [4] -0.05% | [5] -2.35% | [6] 28.8%

O=C(O)CCC1CCc2cccc(O)c2C1=O (stereo unspecified)
inactive: [1] 8.4% | [2] 3.3% | [3] 2.25% | [4] 15.6% | [5] 6.5% | [6] -3.45%

O=C1C(=Cc2cccc(O)c2)N=C(c2ccccc2)N1n1c(-c2ccccc2)nc2ccccc2c1=O
inactive: [1] -14.3% | [2] 5.15% | [3] 25.8% | [4] 14.7% | [5] -1.75% | [6] 11.9%

OCC1OC(OC2CCCCC2)C(O)C(O)C1O (stereo unspecified)
inactive: [1] -1.45% | [2] 51.5% | [3] 21.9% | [4] -5.05% | [5] 24.6% | [6] 32.8%

CC(CN(C)C)C(=O)c1ccccc1C(=O)O (stereo unspecified)
inactive: [1] -44.9% | [2] -24.9% | [3] -36% | [4] -35.2% | [5] -2.05% | [6] -16.7%

COc1cc(NN=C(C#N)C#N)c(OC)cc1Cl
inactive: [1] 37.6% | [2] 11.2% | [3] 48% | [4] 23.1% | [5] 40.7% | [6] 34.7%
